# According to PubChem BioAssay AID1159580 (chemical genetic matrix, 2015):
# Screen size: about 5,500 compounds; about 2,000 (36%) were called active. Another 18% or so got no clear call; they are omitted. Some of the results follow. Unmarked numbers belong to inactive results. No stated cut-off is given here; in the data, active means normalized growth mostly below about 0.91 (no sharp cut-off); inconclusive means no clear call, values can overlap the other calls; inactive means mostly above about 0.92.
# Assay: chemical genetic growth profiling, strain panel (AID 1159580);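 further: tested at 20 µM; growth read once vehicle control cultures reached saturation at 30 °C; 1 = growth at the plate median or of vehicle wells; lower values mean less growth of the strain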
# Details: growth OD
# [1] = S. cerevisiae deletion strains, locus YBR021W, strain FUR4, active compounds read low
# [2] = S. cerevisiae deletion strains, locus YBR229C, strain ROT2, active compounds read low
# [3] = S. cerevisiae deletion strains, locus YCL029C, strain bik1, active compounds read low
# [4] = S. cerevisiae deletion strains, locus YDL035C, strain GPR1, active compounds read low
# [5] = S. cerevisiae deletion strains, locus YDL074C, strain BRE1, active compounds read low
# [6] = S. cerevisiae deletion strains, locus YDL101C, strain DUN1, active compounds read low
# [7] = S. cerevisiae deletion strains, locus YDL185W, strain tfp1, active compounds read low
# [8] = S. cerevisiae deletion strains, locus YDL192W, strain arf1, active compounds read low
# [9] = S. cerevisiae deletion strains, locus YDR101C, strain arx1, active compounds read low
# [10] = S. cerevisiae deletion strains, locus YDR162C, strain NBP2, active compounds read low
# [11] = S. cerevisiae deletion strains, locus YDR318W, strain mcm21, active compounds read low
# [12] = S. cerevisiae deletion strains, locus YDR388W, active compounds read low
# [13] = S. cerevisiae deletion strains, locus YDR502C, strain sam2, active compounds read low
# [14] = S. cerevisiae deletion strains, locus YEL061C, strain CIN8, active compounds read low
# [15] = S. cerevisiae deletion strains, locus YER110C, active compounds read low
# [16] = S. cerevisiae deletion strains, locus YER167W, strain BCK2, active compounds read low
# [17] = S. cerevisiae deletion strains, locus YGL078C, strain dbp3, active compounds read low
# [18] = S. cerevisiae deletion strains, locus YGL086W, strain mad1, active compounds read low
# [19] = S. cerevisiae deletion strains, locus YGL248W, strain PDE1, active compounds read low
# [20] = S. cerevisiae deletion strains, locus YGR135W, strain pre9, active compounds read low
# [21] = S. cerevisiae deletion strains, locus YGR252W, strain gcn5, active compounds read low
# [22] = S. cerevisiae deletion strains, locus YHR079C, strain IRE1 (second series), active compounds read low
# [23] = S. cerevisiae deletion strains, locus YHR094C, strain hxt1, active compounds read low
# [24] = S. cerevisiae deletion strains, locus YHR129C, strain ARP1, active compounds read low
# [25] = S. cerevisiae deletion strains, locus YHR200W, strain rpn10, active compounds read low
# [26] = S. cerevisiae deletion strains, locus YIL066C, strain RNR3, active compounds read low
# [27] = S. cerevisiae deletion strains, locus YIL073C, strain SPO22, active compounds read low
# [28] = S. cerevisiae deletion strains, locus YIL125W, strain kgd1, active compounds read low
# [29] = S. cerevisiae deletion strains, locus YIR030C, strain dcg1, active compounds read low
# [30] = S. cerevisiae deletion strains, locus YJL095W, strain BCK1, active compounds read low
# [31] = S. cerevisiae deletion strains, locus YJL134W, strain LCB3, active compounds read low
# [32] = S. cerevisiae deletion strains, locus YJL168C, strain set2, active compounds read low
# [33] = S. cerevisiae deletion strains, locus YJL187C, strain SWE1 (second series), active compounds read low
# [34] = S. cerevisiae deletion strains, locus YJR043C, strain POL32, active compounds read low
# [35] = S. cerevisiae deletion strains, locus YKL009W, strain mrt4, active compounds read low
# [36] = S. cerevisiae deletion strains, locus YKL068W, active compounds read low
# [37] = S. cerevisiae deletion strains, locus YKL085W, strain MDH1 (second series), active compounds read low
# [38] = S. cerevisiae deletion strains, locus YKL085W, strain MDH1, active compounds read low
# [39] = S. cerevisiae deletion strains, locus YKL190W, strain CNB1, active compounds read low
# [40] = S. cerevisiae deletion strains, locus YKR001C, strain vps1, active compounds read low
# [41] = S. cerevisiae deletion strains, locus YLR039C, strain RIC1, active compounds read low
# [42] = S. cerevisiae deletion strains, locus YLR058C, strain SHM2, active compounds read low
# [43] = S. cerevisiae deletion strains, locus YLR102C, strain apc9, active compounds read low
# [44] = S. cerevisiae deletion strains, locus YLR262C, strain YPT6, active compounds read low
# [45] = S. cerevisiae deletion strains, locus YLR268W, strain sec22, active compounds read low
# [46] = S. cerevisiae deletion strains, locus YLR330W, strain CHS5, active compounds read low
# [47] = S. cerevisiae deletion strains, locus YLR371W, strain rom2, active compounds read low
# [48] = S. cerevisiae deletion strains, locus YLR418C, strain cdc73, active compounds read low
# [49] = S. cerevisiae deletion strains, locus YML016C, strain PPZ1, active compounds read low
# [50] = S. cerevisiae deletion strains, locus YML032C, strain rad52, active compounds read low
# [51] = S. cerevisiae deletion strains, locus YML124C, strain tub3, active compounds read low
# [52] = S. cerevisiae deletion strains, locus YMR078C, strain ctf18, active compounds read low
# [53] = S. cerevisiae deletion strains, locus YMR223W, strain ubp8, active compounds read low
# [54] = S. cerevisiae deletion strains, locus YMR263W, strain SAP30, active compounds read low
# [55] = S. cerevisiae deletion strains, locus YMR307W, strain GAS1, active compounds read low
# [56] = S. cerevisiae deletion strains, locus YNL067W, strain RPL9B, active compounds read low
# [57] = S. cerevisiae deletion strains, locus YNL128W, strain TEP1, active compounds read low
# [58] = S. cerevisiae deletion strains, locus YNL153C, strain GIM3, active compounds read low
# [59] = S. cerevisiae deletion strains, locus YNL233W, strain BNI4, active compounds read low
# [60] = S. cerevisiae deletion strains, locus YNL250W, strain rad50, active compounds read low
# [61] = S. cerevisiae deletion strains, locus YNL271C, strain bni1, active compounds read low
# [62] = S. cerevisiae deletion strains, locus YNL298W, strain CLA4, active compounds read low
# [63] = S. cerevisiae deletion strains, locus YNL307C, strain MCK1, active compounds read low
# [64] = S. cerevisiae deletion strains, locus YNR052C, strain pop2, active compounds read low
# [65] = S. cerevisiae deletion strains, locus YOL012C, strain htz1
# [66] = S. cerevisiae deletion strains, locus YOL147C, strain pex11, active compounds read low
# [67] = S. cerevisiae deletion strains, locus YOR061W, strain CKA2, active compounds read low
# [68] = S. cerevisiae deletion strains, locus YOR069W, strain VPS5, active compounds read low
# [69] = S. cerevisiae deletion strains, locus YOR136W, strain idh2, active compounds read low
# [70] = S. cerevisiae deletion strains, locus YOR144C, strain elg1, active compounds read low
# [71] = S. cerevisiae deletion strains, locus YOR184W, strain ser1, active compounds read low
# [72] = S. cerevisiae deletion strains, locus YOR316C, strain cot1, active compounds read low
# [73] = S. cerevisiae deletion strains, locus YPR119W, strain clb2, active compounds read low
# [74] = S. cerevisiae deletion strains, locus YPR141C, strain kar3, active compounds read low
# [75] = S. cerevisiae deletion strains, locus YPR163C, strain tif3, active compounds read low
# [76] = S. cerevisiae deletion strains, locus YPR167C, strain met16, active compounds read low
# [77] = S. cerevisiae deletion strains, strain wtn01, active compounds read low
# [78] = S. cerevisiae strains, strain wild type, active compounds read low
compound,measurement,setting,value
COc1cc(C)c2c(=O)c3c(O)cc(OC)cc3oc2c1,normalized growth,"S. cerevisiae deletion strains, locus YAL013W, strain DEP1, active compounds read low",1.01
same,normalized growth,[1],0.968
same,normalized growth,[2],1.02
same,normalized growth,[3],0.991
same,normalized growth,[4],1.01
same,normalized growth,[5],1.02
same,normalized growth,[6],1.02
same,normalized growth,"S. cerevisiae deletion strains, locus YDL134C, strain PPH21, active compounds read low",1.01
same,normalized growth,[7],0.991
same,normalized growth,[8],0.986
same,normalized growth,[9],0.981
same,normalized growth,"S. cerevisiae deletion strains, locus YDR150W, strain NUM1, active compounds read low",1.02
same,normalized growth,[10],1.02
same,normalized growth,[11],0.986
same,normalized growth,[12],0.981
same,normalized growth,[13],0.982
same,normalized growth,[14],1.01
same,normalized growth,[15],0.977
same,normalized growth,"S. cerevisiae deletion strains, locus YER155C, strain BEM2, active compounds read low",1
same,normalized growth,[16],1.01
same,normalized growth,[17],0.976
same,normalized growth,[18],0.982
same,normalized growth,[19],1.02
same,normalized growth,"S. cerevisiae deletion strains, locus YGR078C, strain PAC10, active compounds read low",1
same,normalized growth,[20],0.977
same,normalized growth,"S. cerevisiae deletion strains, locus YGR229C, strain SMI1, active compounds read low",0.996
same,normalized growth,[21],0.929
same,normalized growth,"S. cerevisiae deletion strains, locus YHR030C, strain SLT2, active compounds read low",1.01
same,normalized growth,[22],0.977
same,normalized growth,[23],0.991
same,normalized growth,[24],1.01
same,normalized growth,[25],0.975
same,normalized growth,[26],1.01
same,normalized growth,[27],0.967
same,normalized growth,[28],0.984
same,normalized growth,[29],0.994
same,normalized growth,[30],0.995
same,normalized growth,[31],1.01
same,normalized growth,[32],0.982
same,normalized growth,[33],1.02
same,normalized growth,[34],0.999
same,normalized growth,"S. cerevisiae deletion strains, locus YJR075W, strain HOC1, active compounds read low",1.01
same,normalized growth,[35],0.984
same,normalized growth,[36],0.993
same,normalized growth,[37],1.03
same,normalized growth,[38],1.03
same,normalized growth,[39],1.01
same,normalized growth,[40],0.982
same,normalized growth,[41],1.04
same,normalized growth,[42],1.02
same,normalized growth,[43],0.982
same,normalized growth,[44],1.04
same,normalized growth,[45],0.987
same,normalized growth,[46],1.02
same,normalized growth,"S. cerevisiae deletion strains, locus YLR342W, strain FKS1 (second series), active compounds read low",0.996
same,normalized growth,[47],0.984
same,normalized growth,[48],0.981
same,normalized growth,[49],1.02
same,normalized growth,[50],0.978
same,normalized growth,[51],0.985
same,normalized growth,[52],0.993
same,normalized growth,[53],0.98
same,normalized growth,[54],1.01
same,normalized growth,[55],0.976
same,normalized growth,[56],1.01
same,normalized growth,[57],1.01
same,normalized growth,[58],1.01
same,normalized growth,[59],1.01
same,normalized growth,[60],0.992
same,normalized growth,[61],0.98
same,normalized growth,[62],0.976
same,normalized growth,[63],0.981
same,normalized growth,"S. cerevisiae deletion strains, locus YNL322C, strain KRE1, active compounds read low",1.01
same,normalized growth,[64],0.978
same,normalized growth,"S. cerevisiae deletion strains, locus YOL006C, strain TOP1, active compounds read low",1.05
same,normalized growth,[65],1.37
same,normalized growth,[66],0.985
same,normalized growth,[67],1.02
same,normalized growth,[68],1.01
same,normalized growth,[69],0.979
same,normalized growth,[70],0.99
same,normalized growth,[71],0.969
same,normalized growth,[72],0.982
same,normalized growth,"S. cerevisiae deletion strains, locus YPL055C, strain LGE1, active compounds read low",1.01
same,normalized growth,"S. cerevisiae deletion strains, locus YPL241C, strain CIN2, active compounds read low",0.99
same,normalized growth,[73],0.98
same,normalized growth,[74],1
same,normalized growth,[75],0.988
same,normalized growth,[76],0.985
same,normalized growth,[77],0.986
same,normalized growth,[78],1.01
COc1cc(C)c2c(=O)c3c(O)cc(O)cc3oc2c1,normalized growth,[1],0.936
same,normalized growth,[2],0.975
same,normalized growth,[3],0.95
same,normalized growth,[4],0.994
same,normalized growth,[5],0.95
same,normalized growth,[6],0.974
same,normalized growth,[7],0.955
same,normalized growth,[8],0.891 (active)
same,normalized growth,[9],0.943
same,normalized growth,[10],0.967
same,normalized growth,[11],0.906 (active)
same,normalized growth,[12],0.941
same,normalized growth,[13],0.92 (active)
same,normalized growth,[14],1.02
same,normalized growth,[15],0.948
same,normalized growth,[16],0.983
same,normalized growth,[17],0.946
same,normalized growth,[18],0.904 (active)
same,normalized growth,[19],0.934
same,normalized growth,[20],0.93
same,normalized growth,[21],0.764 (active)
same,normalized growth,[22],0.925 (active)
same,normalized growth,[23],0.961
same,normalized growth,[24],0.995
same,normalized growth,[25],0.904 (active)
same,normalized growth,[26],0.986
same,normalized growth,[27],0.923
same,normalized growth,[28],0.957
same,normalized growth,[29],0.953
same,normalized growth,[30],0.829
same,normalized growth,[31],0.981
same,normalized growth,[32],0.975
same,normalized growth,[33],0.953
same,normalized growth,[34],0.979
same,normalized growth,[35],0.911
same,normalized growth,[36],0.971
same,normalized growth,[37],0.952
same,normalized growth,[38],0.952
same,normalized growth,[39],1
same,normalized growth,[40],0.871 (active)
same,normalized growth,[41],0.865
same,normalized growth,[42],0.941
same,normalized growth,[43],0.969
same,normalized growth,[44],0.846
same,normalized growth,[45],0.941
same,normalized growth,[46],0.973
same,normalized growth,[47],0.936
same,normalized growth,[48],0.815 (active)
same,normalized growth,[49],0.974
same,normalized growth,[50],0.829 (active)
same,normalized growth,[51],0.967
same,normalized growth,[52],0.954
same,normalized growth,[53],0.884 (active)
same,normalized growth,[54],0.979
same,normalized growth,[55],0.752
same,normalized growth,[56],0.992
same,normalized growth,[57],0.985
same,normalized growth,[58],0.989
same,normalized growth,[59],0.86 (active)
same,normalized growth,[60],0.889 (active)
same,normalized growth,[61],0.953
same,normalized growth,[62],0.962
same,normalized growth,[63],0.868 (active)
same,normalized growth,[64],0.933
same,normalized growth,[65],0.866
same,normalized growth,[66],0.923 (active)
same,normalized growth,[67],0.982
same,normalized growth,[68],0.997
same,normalized growth,[69],0.925
same,normalized growth,[70],0.954
same,normalized growth,[71],0.918
same,normalized growth,[72],0.96
same,normalized growth,[73],0.956
same,normalized growth,[74],0.958
same,normalized growth,[75],0.896 (active)
same,normalized growth,[76],0.883 (active)
same,normalized growth,[77],0.919
same,normalized growth,[78],0.932
